Only a selection was taken, and hits are over-represented in it overall.
NS1 inh: blocks influenza NS1 protein function; Potency, µM (top dose mostly 46.1 µM), without a hit: at the highest dose activity, positive = more growth; actives 0.4% (n = 270,000); calls by dose curve; further: actives are rising curves; nearly all actives have a fitted effect of over 50% in size
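In this qHTS, NS1 from influenza A is expressed in budding yeast, where it slows growth. Cells are switched from glucose to 2% galactose medium (pH 6.0, -URA), treated with compound, and growth recovery is read at OD600.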
Cruzain inh Det: cruzain (T. cruzi) inhibition with detergent. P25779. actives 0.43% (n = 200,000). Potency, µM, without a hit: max response, negative = inhibition, actives largely listed as inhibitors. purified cruzain, Z-FR-AMC fluorescence, 0.01% Triton;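 further: plate controls were neutral wells for no effect and buffer without enzyme for full effect; nearly all actives have a fitted effect of over 40% in size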
Target sequence (P25779 123-467 limits assumed): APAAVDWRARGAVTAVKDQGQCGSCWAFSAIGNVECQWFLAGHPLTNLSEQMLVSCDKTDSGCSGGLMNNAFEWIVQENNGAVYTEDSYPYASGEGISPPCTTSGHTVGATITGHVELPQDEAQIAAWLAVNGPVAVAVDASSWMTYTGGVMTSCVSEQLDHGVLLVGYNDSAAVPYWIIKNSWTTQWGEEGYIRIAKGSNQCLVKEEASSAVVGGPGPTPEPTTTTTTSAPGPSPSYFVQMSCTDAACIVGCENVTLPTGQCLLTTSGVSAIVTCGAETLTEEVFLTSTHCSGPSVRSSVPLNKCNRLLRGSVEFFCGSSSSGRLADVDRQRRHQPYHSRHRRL
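Sodium acetate buffer (100 mM, pH 5.5) containing 5 mM DTT and 0.01% Triton X-100 hosted 1.5 nM cruzain and test compound for 15 min at room temperature. Cleavage of 2 uM Z-FR-AMC was then tracked by fluorescence.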
Cruzain noTriton: cruzain (T. cruzi) inhibition without detergent. P25779. purified cruzain, Z-FR-AMC fluorescence, no detergent. Potency, µM, for the others: max response, negative = inhibition, hits mostly inhibitors. actives 2.3% (n = 200,000). AID 1476;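 further: plate controls were enzyme without inhibitor for no effect and buffer without enzyme for full effect; nearly all actives have a fitted effect of over 40% in size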
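Detergent-free condition (0.00005% Triton X-100) in acetate buffer pH 5.5 with DTT. 1.5 nM enzyme and compound were pre-mixed 15 min, then 2 uM Z-FR-AMC substrate added; reaction progress from fluorescence change between first and third reads (60 s).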
* marks the source's active call; other numbers are inactive results. Unless noted, the call rests on the fitted dose curve; in most records, active means well fitted curve in the direction sought with a large enough effect; inconclusive means small, poorly fitted or top-dose-only effect, or another doubt; inactive means no such curve, though single readings can be large; an effect the other way counts as inactive or inconclusive. Potency means the concentration at half of the fitted maximal effect.

For COc1ccc(NC(=O)CSc2nc3ccccc3cc2Cc2ccccc2)cc1 the results were NS1 inh 2%, Cruzain inh Det -2% and Cruzain noTriton inconclusive.
For CC(C)NCc1c(O)c(Br)cc2oc3c(c12)CCCC3 the results were NS1 inh -18%, Cruzain inh Det 0% and Cruzain noTriton 13µM*.
CC1=C(c2ccc(C)c(C)c2)S(=O)(=O)N(Cc2ccc(C(=O)NC(C)c3ccccc3)cc2)C1=O (stereo not drawn) was read as Cruzain inh Det -4% and Cruzain noTriton 4%.
`CCOc1ccc(NC(=O)/C(C#N)=C/c2ccc(N3CCCC3)c(C)c2)cc1` gave NS1 inh 14%, Cruzain inh Det -7% and Cruzain noTriton 10µM*.
Screening COc1ccc(-c2noc(CC(=O)Nc3cc(OC)ccc3OC)n2)cc1 returned Cruzain inh Det -6% and Cruzain noTriton 4µM*.
For CCOc1ccc2nc(NC3=NC(c4ccc(OC)cc4)CC(=O)N3)nc(C)c2c1 (stereo not drawn) the results were NS1 inh inconclusive, Cruzain inh Det 8.9µM* and Cruzain noTriton inconclusive.
O=C(CNC(=O)c1ccccc1)OCc1nc2ccccc2s1 was read as NS1 inh -17%, Cruzain inh Det 25µM* and Cruzain noTriton 13µM*.
For CN1C(=O)C2(c3ccccc31)N(c1cccc(F)c1)C(=O)CS2(=O)=O (stereo not drawn) the results were Cruzain inh Det -6% and Cruzain noTriton -7%.
`CCc1ccccc1Nc1nn2c(=O)c3ccc(C(=O)Nc4ccc(OC)cc4)cc3nc2s1` gave Cruzain inh Det -2% and Cruzain noTriton -20%.
`C=CCn1c(SCc2nc3sc4c(c3c(=O)[nH]2)CCCC4)nc2ccccc2c1=O` gave NS1 inh 14%, Cruzain inh Det -1% and Cruzain noTriton 13µM*.
`CCCCNC(=O)c1ccc2c(c1)ncn2C1CCCC1` gave NS1 inh -4%, Cruzain inh Det 4% and Cruzain noTriton 11%.
Screening CC1CCN(S(=O)(=O)c2ccc3c(c2)c(=O)c(C(=O)NCCc2ccccc2)cn3C)CC1 returned Cruzain inh Det -1% and Cruzain noTriton -10%.
`Cn1cccc1C(=O)N1CCC2(CC1)CCN(c1ccccn1)CC2` gave Cruzain inh Det 3% and Cruzain noTriton 10%.
`CN(C)c1ccc(-c2cncnc2-n2ccnc2)cc1` gave Cruzain inh Det 4% and Cruzain noTriton -15%.
For Cc1ccc(N2C(=O)NC(=O)/C(=C/C=C/c3ccco3)C2=O)cc1 the results were NS1 inh 4%, Cruzain inh Det -2% and Cruzain noTriton 17%.
For Cc1ccc(C)c(NC(=O)Cn2c(=O)n(-c3ccccc3C)c(=O)c3c2c2cc(C)ccc2n3C)c1 the results were Cruzain inh Det 6% and Cruzain noTriton 17%.
CCCCNC(=O)C1=C(N)C(C(=O)Nc2ccc(C)c(S(=O)(=O)N3CCCCC3)c2)SC1=Nc1ccc(C)cc1C (stereo not drawn) was read as NS1 inh inconclusive, Cruzain inh Det 7% and Cruzain noTriton 7.9µM*.
`C=CCOC(=O)N[C@@H](CC(C)C)/C(C(=O)OC)=C(\C)NCc1ccccc1` gave Cruzain inh Det 5% and Cruzain noTriton -13%.
`COc1ccccc1CNC(=O)CN(C)c1nn2c(=O)cc(C)nc2s1` gave Cruzain inh Det -1% and Cruzain noTriton 3%.
CCN1c2ccccc2-c2nc(SCC(=O)Nc3cc(C)c(Cl)cc3OC)ncc2S1(=O)=O was read as Cruzain inh Det -3% and Cruzain noTriton 25µM*.
Screening Cc1cc2c(c(=O)n1Cc1ccccc1)C1O[C@](c3ccsc3)(Cc3ccccc31)O2 returned NS1 inh -35%.
`Cc1ccc(OCC(=O)NC(=S)Nc2ccc(Br)c(C)n2)cc1` gave NS1 inh 4%, Cruzain inh Det 4% and Cruzain noTriton 16µM*.
For CCCCOc1ccccc1C(=O)Nc1nonc1-c1ccccc1 the results were Cruzain inh Det -5% and Cruzain noTriton -12%.
`O=C(NCc1ccco1)C(Cc1ccccc1)N1C(=O)C2C3C=CC(C3)C2C1=O` (stereo not drawn) gave NS1 inh 0%, Cruzain inh Det 25µM* and Cruzain noTriton -30%.
For O=C(CSc1nnc(COc2ccc(Cl)cc2)o1)N1CCN(c2ccccc2)CC1 the results were NS1 inh inconclusive, Cruzain inh Det -8% and Cruzain noTriton -2%.
For COc1ccc(/C=C/c2nnc(NC(=O)CSc3ccc(Cl)cc3)s2)cc1 the results were NS1 inh 3%, Cruzain inh Det -1% and Cruzain noTriton 10µM*.
CN(CC(=O)Nc1ccc(C#N)cc1)Cc1ccc(Cl)cc1 was read as NS1 inh -15%, Cruzain inh Det 0% and Cruzain noTriton 11%.

Assay outcomes deposited in PubChem BioAssay by National Center for Advancing Translational Sciences (NCATS).
